Data: PubChem BioAssay (NCATS)
Results filed as inconclusive are left out. The source made the active and inactive calls. Calls come from the whole dose curve; as a rule, active = well fitted cell-killing curve with a large enough effect; inconclusive = small, poorly fitted or top-dose-only effect, or effect the other way; inactive = flat fitted curve, though single readings scatter.

Legend:
Test in all cases: Primary qHTS to identify gynecologic anti-cancer compounds using libraries of approved drugs and bioactive compounds (AID 1345084); note: nearly all actives have a fitted effect of over 55% in size
Conditions in all cases: Gynecologic cancer cell panel viability, ATPlite luminescence, 48 h; series mostly up to 57.5 µM
OV90 = system: OV90
How it was run: (§1)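 Luminescence from the ATPlite ATP-monitoring reagent indicates viable cell number; lower signal means cytotoxicity. Cells received compound 16 h after seeding and were exposed for 48 h across five concentrations.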

PA-1 = system: PA-1
How it was run: as §1

SKOV3 = system: SKOV3
How it was run: as §1

Tov-21-G = system: Tov-21-G
How it was run: as §1

Tov112D = system: Tov112D
How it was run: as §1
% is set by controls: 0 for no effect and ±100 for the full control effect.

CC(=O)OC1CCC2(C)C(CCC3(C)C2CC=C2C4CC(C)(C)CCC4(C)CCC23C)C1(C)C(=O)O (stereo not given)
inactive: Potency (OV90) | Potency (PA-1) | Potency (SKOV3) | Potency (Tov-21-G) | Potency (Tov112D)

CN1CCN(C(=O)c2cc3cc(Cl)ccc3[nH]2)CC1
inactive: Potency (OV90) | Potency (PA-1) | Potency (SKOV3) | Potency (Tov-21-G) | Potency (Tov112D)

C/C=C1\[C@H](O[C@@H]2O[C@H](CO)[C@@H](O)[C@H](O)[C@H]2O)OC=C(C(=O)O)[C@H]1CC(=O)OCCc1ccc(O)cc1
inactive: Potency (OV90) | Potency (PA-1) | Potency (SKOV3) | Potency (Tov-21-G) | Potency (Tov112D)

C[C@]12CCC[C@](C)(C(=O)O)C1[C@@H](O)[C@@H](O)C13CC(CCC12)C(CO)(O[C@@H]1O[C@H](CO)[C@@H](O)[C@H](O)[C@H]1O)C3 (stereo not given in full)
inactive: Potency (OV90) | Potency (PA-1) | Potency (SKOV3) | Potency (Tov-21-G) | Potency (Tov112D)

CC1CCC2C(C)(C)[C@H](O)CC[C@]2(C)C12Cc1c(O)cc3c(c1O2)CN(C(CCC(=O)O)C(=O)O)C3=O (stereo not given in full)
inactive: Potency (OV90) | Potency (PA-1) | Potency (SKOV3) | Potency (Tov-21-G) | Potency (Tov112D)

C/C=C1/[C@H](O[C@@H]2O[C@H](CO)[C@@H](O)[C@H](O)[C@H]2O)OC=C(C(=O)OC)[C@H]1CC(=O)OCCc1ccc(O)c(O)c1
inactive: Potency (OV90) | Potency (PA-1) | Potency (SKOV3) | Potency (Tov-21-G) | Potency (Tov112D)

N#Cc1cc(-c2n[nH]c(-c3ccncc3)n2)ccn1
inactive: Potency (OV90) | Potency (PA-1) | Potency (SKOV3) | Potency (Tov-21-G) | Potency (Tov112D)

CC(=O)OC[C@]12[C@@H](OC(=O)c3ccoc3)C[C@@H]3[C@@H](OC(C)=O)[C@]1(OC3(C)C)[C@@](C)(O)C[C@H](OC(=O)c1ccoc1)[C@@H]2OC(=O)c1ccoc1
inactive: Potency (OV90) | Potency (PA-1) | Potency (SKOV3) | Potency (Tov-21-G) | Potency (Tov112D)

COc1cc(C(O)C2COC(c3ccc(OC4OC(CO)C(O)C(O)C4O)c(OC)c3)C2CO)ccc1O (stereo not given)
inactive: Potency (OV90) | Potency (PA-1) | Potency (SKOV3) | Potency (Tov-21-G) | Potency (Tov112D)

CC(C)C1NC(=O)C(CC2(O)c3ccccc3N3C(=O)C(Cc4ccccc4)NC32)NC1=O (stereo not given)
inactive: Potency (OV90) | Potency (PA-1) | Potency (SKOV3) | Potency (Tov-21-G) | Potency (Tov112D)

C=CC(C)(O)CC/C=C(\C)C1CC=C(C)C(=O)O1 (stereo not given)
inactive: Potency (OV90) | Potency (PA-1) | Potency (SKOV3) | Potency (Tov-21-G) | Potency (Tov112D)

CCC1=C(C)C(=O)C(C)CC12C(=O)CCC2C(=O)O (stereo not given)
inactive: Potency (OV90) | Potency (PA-1) | Potency (SKOV3) | Potency (Tov-21-G) | Potency (Tov112D)

C[C@H]1[C@H](C)CC[C@]2(C(=O)OC3OC(CO)C(O)C(O)C3O)CC[C@]3(C(=O)O)C(=CCC4[C@@]5(C)CC[C@H](O[C@@H]6O[C@@H](C)[C@H](OC7OC(CO)C(O)C(O)C7O)[C@@H](O)[C@H]6O)C(C)(C)C5CC[C@]43C)[C@H]12 (stereo not given in full)
inactive: activity change, negative = cytotoxicity (OV90) 2.97% [at 11.6 µM] | activity change, negative = cytotoxicity (PA-1) -4.62% [at 11.6 µM] | activity change, negative = cytotoxicity (SKOV3) 0% [at 11.6 µM] | activity change, negative = cytotoxicity (Tov-21-G) 0.351% [at 11.6 µM] | activity change, negative = cytotoxicity (Tov112D) -1.72% [at 11.6 µM]

COc1cc2c(cc1O)CC(O)(CO)C(CO)C2c1ccc(OC2OC(CO)C(O)C(O)C2O)c(OC)c1 (stereo not given)
inactive: Potency (OV90) | Potency (PA-1) | Potency (SKOV3) | Potency (Tov-21-G) | Potency (Tov112D)

NC1Nc2ccccc2C1(N)CC1NC(=O)C(Cc2ccccc2)NC(=O)C(Cc2ccccc2)NC1=O (stereo not given)
inactive: Potency (OV90) | Potency (PA-1) | Potency (SKOV3) | Potency (Tov-21-G) | Potency (Tov112D)

C=C1CC/C=C(/C(=O)O)CCC2C1CC2(C)C (stereo not given)
inactive: Potency (OV90) | Potency (PA-1) | Potency (SKOV3) | Potency (Tov-21-G) | Potency (Tov112D)

COc1cc(O)cc(C)c1C(=O)O[C@H]1[C@@H](O)[C@@H](n2ccc(=O)[nH]c2=O)O[C@@H]1CO
inactive: Potency (OV90) | Potency (PA-1) | Potency (SKOV3) | Potency (Tov-21-G) | Potency (Tov112D)

Cc1noc2c1-c1ccccc1C(c1ccc(Cl)cc1)=N[C@H]2CC(N)=O
inactive: Potency (OV90) | Potency (PA-1) | Potency (SKOV3) | Potency (Tov-21-G) | Potency (Tov112D)

CC(=O)c1[nH]cc(CCC(=O)O)c1CC(=O)O
inactive: Potency (OV90) | Potency (PA-1) | Potency (SKOV3) | Potency (Tov-21-G) | Potency (Tov112D)

C=C1CC23CC1CCC2C12OC(=O)C(C)(C(O)CC1O)C2C3C(=O)O (stereo not given)
inactive: Potency (OV90) | Potency (PA-1) | Potency (SKOV3) | Potency (Tov-21-G) | Potency (Tov112D)

CC1(C)O[C@H]2CC(=O)OC[C@@]23C1=C(O)C(=O)[C@]1(C)C3CC[C@@]2(C)[C@H](c3ccoc3)OC(=O)[C@H]3O[C@]321 (stereo not given in full)
inactive: Potency (OV90) | Potency (PA-1) | Potency (SKOV3) | Potency (Tov-21-G) | Potency (Tov112D)

CC1(O)CC(O)C2C(C(=O)O)=COC(OC3OC(CO)C(O)C(O)C3OC(=O)/C=C/c3ccc(O)cc3)C21 (stereo not given)
inactive: Potency (OV90) | Potency (PA-1) | Potency (SKOV3) | Potency (Tov-21-G) | Potency (Tov112D)

COC(=O)C1=CO[C@@H](O[C@@H]2O[C@H](CO)[C@@H](O)[C@H](O)[C@H]2O)[C@@H]2[C@@H](CO)[C@@H](O)C(O)[C@H]12 (stereo not given in full)
inactive: Potency (OV90) | Potency (PA-1) | Potency (SKOV3) | Potency (Tov-21-G) | Potency (Tov112D)

COc1ccc(O[C@@H]2O[C@H](CO)[C@@H](O)[C@H](O)[C@H]2O)cc1OC
inactive: Potency (OV90) | Potency (PA-1) | Potency (SKOV3) | Potency (Tov-21-G) | Potency (Tov112D)

O=C(/C=C/c1ccc(O)cc1)O[C@H]1[C@H](OC2CCCCC2O)O[C@H](CO)[C@@H](O)[C@@H]1O (stereo not given in full)
inactive: Potency (OV90) | Potency (PA-1) | Potency (SKOV3) | Potency (Tov-21-G) | Potency (Tov112D)
